Assay outcomes (PubChem BioAssay)
Pf growth 48h: P. falciparum growth inhibition at 48 hours (one generation); P. falciparum luciferase growth in erythrocytes, 48 h; Potency, µM (series often up to 28.7 µM), without a hit: at the highest dose activity change, negative = inhibition, usual class: inhibitors; 310,000 tested, 5.9% active; note: potency is the fitted concentration of half-maximal effect; % is set by controls: 0 for no effect and ±100 for the full control effect
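Luciferase-expressing parasites in RBCs, 2% Hct / 0.1% parasitemia final; RPMI 1640 + 0.5% Albumax; 37 C, 5% CO2, one generation; luminescence read-out, lower signal = inhibition.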
Cycloheximide cs: affects cycloheximide protein synthesis inhibition readout, counter-screen. AID 2314. 300,000 tested, 12% active. max response, %. cell reporter, cycloheximide protein synthesis inhibition counterscreen; in the data active = max response mostly above about 13%, no sharp cut-off; inactive = mostly below about 14%; note: read at 38.3 µM for the half of the compounds with a filed dose; 0% is about no effect
Pf growth 96h: P. falciparum growth inhibition at 96 hour, primary screen for plastid delayed-death inhibitors; P. falciparum luciferase reporter growth, 96 h; Potency, µM (highest dose often 28.7 µM), inactives show at the highest dose activity change, negative = inhibition, actives largely listed as inhibitors; 320,000 tested, 6.9% active; AID 504834; note: potency is the fitted concentration of half-maximal effect; % is set by controls: 0 for no effect and ±100 for the full control effect
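Delayed-death screen, second-generation endpoint: infected erythrocytes, 2% hematocrit, 0.05% parasitemia final; 96 hours at 37 C, 5% CO2; luciferase detection reagent; luminescence decrease equals reduced growth.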
LmPK inh: LmPK (Leishmania mexicana) enzyme inhibition; Q27686; purified LmPK, Kinase-Glo ATP luminescence, 1 h; Potency, µM (series often up to 57.5 µM), without a hit: at the highest dose activity change, negative = inhibition, usual class: inhibitors; 290,000 tested, 0.37% active; AID 1721; note: potency is the fitted concentration of half-maximal effect; % is set by controls: 0 for no effect and ±100 for the full control effect
Target sequence (Q27686 whole entry, looked up): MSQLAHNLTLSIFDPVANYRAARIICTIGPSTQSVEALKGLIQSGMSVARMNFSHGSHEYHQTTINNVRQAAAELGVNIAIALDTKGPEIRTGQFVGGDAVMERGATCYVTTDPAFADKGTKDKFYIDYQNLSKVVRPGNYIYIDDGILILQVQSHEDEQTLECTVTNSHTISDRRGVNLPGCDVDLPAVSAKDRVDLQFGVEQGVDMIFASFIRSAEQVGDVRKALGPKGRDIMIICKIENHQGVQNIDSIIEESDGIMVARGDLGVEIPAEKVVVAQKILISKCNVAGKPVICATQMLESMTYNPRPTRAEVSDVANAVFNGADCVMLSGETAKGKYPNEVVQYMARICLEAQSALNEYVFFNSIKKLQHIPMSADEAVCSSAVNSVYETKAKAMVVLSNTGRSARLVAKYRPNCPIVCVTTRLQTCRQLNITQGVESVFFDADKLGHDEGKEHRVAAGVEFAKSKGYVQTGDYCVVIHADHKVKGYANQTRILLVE
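In 50 mM imidazole pH 7.2 with 7 mM MgCl2, LmPK (0.1 nM) turned over PEP (0.5 mM) and ADP (0.1 mM) for 1 h at room temperature. Luciferase read-out of ATP.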
Shiga toxin inh: blocks Shiga toxin action in Vero cells; Vero cells, Shiga toxin protein synthesis inhibition reporter; 290,000 tested, 9.2% active; inhibition, % at 38.7 µM; in the data active = inhibition mostly above about 28%, no sharp cut-off; inactive = mostly below about 43%; note: 0% is about no effect
An asterisk follows results filed as active; i = inactive; ? = inconclusive; nt = no result shown; [ ] = dose if it differs, or a comment. Sampled rows, rich in hits. Any-hit rate of the full collection: about 22%. Unless noted, calls come from the whole dose curve; as a rule, active = well fitted inhibition curve with a large enough effect; inconclusive = small, poorly fitted or top-dose-only effect, or another doubt; inactive = no such curve, though single readings can be large or run the other way.

SMILES	Pf growth 48h	Cycloheximide cs	Pf growth 96h	LmPK inh	Shiga toxin inh
O=C(O)c1csc(N/N=C/c2ccc(Br)cc2)n1	31.0%	15.8	?	2.6%	12.8
COCCn1c(N)c(N(Cc2ccccc2)C(=O)COc2ccc(F)cc2Cl)c(=O)[nH]c1=O	8.9%	nt	1.6%	nt	nt
Cn1nccc1NC(=O)COCC(=O)O	?	-1.3	0.0%	0.9%	-10.1
CC(=O)Oc1ccc(/C=C2/CCc3ccccc3C2=O)cc1	135.5%	16.1*	i	14.1µM*	15.6
Cc1ccc2sc(N(CCCN(C)C)C(=O)CCS(=O)(=O)c3ccccc3)nc2c1C	39.0%	10.4	6.57µM*	-4.7%	-1.3
COc1ccc(/C=C/C(O)=C2/C(=O)NC3(C)CC2c2ccccc2O3)c(OC)c1OC (configuration not stated)	?	6.1	-15.5%	-0.4%	-16.5
Cc1ccc(S(=O)(=O)NC(=O)c2cc(C)n(-c3cc(S(=O)(=O)N4CCOCC4)ccc3N3CCCC3)c2C)cc1	nt	-2.3	4.65µM*	-5.1%	-20.8
Cc1ccc(/C=C/C(=O)NCCc2cccc(Cl)c2)o1	-26.7%	28.7*	-1.0%	1.7%	nt
Cc1ccc(-c2[nH]c3cc(C(=O)NCCCn4ccnc4)ccc3c(=O)c2O)cc1	13.1µM*	-3.2	?	3.2%	-4.0
Cc1ccc2cc(CN(CCN(C)C)C(=S)Nc3ccccc3)c(=O)[nH]c2c1C	-21.9%	-2.6	1.0%	8.0%	-12.3
CC(=O)Nc1cccc(C(=O)N/N=C/c2ccc(C)o2)c1	23.1%	11.1	26.4%	-0.4%	17.1
N#Cc1nc(-c2ccc(Cl)cc2)oc1NCC1CCCO1 (configuration not stated)	12.1%	20.7*	36.7%	-0.4%	107.7*
COC(=O)c1c(C)[nH]c(C(=O)COC(=O)CCNS(=O)(=O)c2cccc(C(F)(F)F)c2)c1C	-4.1%	nt	66.1%	nt	nt
Clc1ccccc1/C=N/NC1=Nc2cccc3cccc1c23	241.8%	31.5*	282.1%	-5.5%	65.8*
COc1ccc(CNC(=O)c2ccc(NC(=O)C3=CSCCO3)cc2)cc1	20.1%	27.5*	?	5.4%	70.6*
CC(C)(C)c1ccc(-c2n[nH]c(=S)n2Cc2ccccc2)cc1	-8.0%	6.2	?	-7.3%	-10.8
CCCC[C@H](CN(N=O)[C@@H](Cc1ccccc1)CN(C)N=O)N(CCc1ccccc1)N=O	?	-1.0	?	3.4%	-7.5
CN1CCN(C(=S)NC(=O)c2ccc(Br)cc2)CC1	-23.7%	13.1*	?	?	36.4*
CCN(CC)CCN(Cc1cc2cccc(C)c2[nH]c1=O)C(=S)Nc1ccccc1	11.7µM*	7.5	7.5%	0.2%	18.1
COC(=O)CCC(=O)COc1ccccc1C#N	104.5%	26.6*	34.2%	1.0%	62.2*
Cc1[nH]n(-c2ccccc2)c(=S)c1C=Nc1cccc([N+](=O)[O-])c1	15.2%	-2.0	9.1%	-26.8%	1.1
COc1c(N2CCNC(C)C2)c(F)cc2c(=O)c(C(=O)O)cn(C3CC3)c12 (configuration not stated)	?	nt	5.36µM*	nt	nt
Cn1cccc1C(=O)NC1CCCCC1	34.1%	nt	14.9%	nt	nt
CCOC(=O)c1nc(S(C)(=O)=O)ncc1N1CCOCC1	1.0%	-3.3	-15.5%	-0.5%	6.4
COc1ccc(N)c2c1C(=O)c1ccccc1C2=O	79.3%	51.2*	?	?	60.2*
SMILES	Pf growth 48h	Cycloheximide cs	Pf growth 96h	LmPK inh	Shiga toxin inh
COc1cn(-c2ccccc2)nc1C(=O)OCC(=O)Nc1ccc(C)c(C)c1	6.7%	nt	-3.5%	nt	nt
COc1cccc(CN2CCSCC2)c1	nt	-7.5	5.9%	-5.9%	-7.0
CN(C)S(=O)(=O)c1ccc(C(=O)OCC2CCCO2)cc1 (configuration not stated)	22.6%	7.4	2.4%	2.6%	17.2
Cc1nnc(SC(C)C(=O)Nc2ccc(S(=O)(=O)N3CCCCCC3)cc2)s1 (configuration not stated)	11.7µM*	-2.9	nt	8.1%	-13.8
CS(=O)(=O)c1ncc(Cl)c(C(=O)Nc2ccc(N3CCOCC3)cc2)n1	96.9%	59.7*	?	2.7%	67.3*
Oc1ccc(C[C@@H]2CNCCN2CCC23CC4CC(CC(C4)C2)C3)cc1	10.4µM*	nt	2.08µM*	nt	nt
Cc1nnc(SC(C)C(=O)Nc2ccc3c(c2)OCCO3)s1 (configuration not stated)	8.3%	7.7	10.4µM*	3.0%	-6.7
CS(=O)(=O)N(CC(=O)Nc1cccc(Cl)c1Cl)c1ccccc1	9.4%	-2.3	nt	8.6%	-7.8
C=CCNc1nnc(Cc2ccc(C(C)C)cc2)c(=O)[nH]1	?	1.1	?	-0.4%	15.5
O=C(Oc1ccccc1)N1CCCC1	39.8%	-2.5	49.6%	-5.6%	1.0
Cc1nn(C(C)C(=O)Nc2ccc3c(c2)OCO3)c(C)c1[N+](=O)[O-] (configuration not stated)	?	3.7	36.3%	-2.6%	73.6
COc1ccc(OC)c(C2C(C(=O)c3cccs3)=C(O)C(=O)N2c2cc(C)on2)c1 (configuration not stated)	22.6%	34.8*	6.3%	1.8%	90.1*
CCOc1ccc(OCc2ccc(C(=O)N3CCCCC3)o2)cc1	-19.7%	23.2*	-19.0%	-9.6%	40.4*
COc1ccc(NS(=O)(=O)c2cccc(C(=O)NNC(=O)c3cc(S(N)(=O)=O)ccc3OC)c2)cc1	16.1%	nt	-22.0%	nt	nt
CC(NC(=O)Nc1ccc(Cl)cc1)c1ccccc1 (configuration not stated)	23.6%	1.6	10.4µM*	4.1%	14.6
Cc1ccc(C)c(N2CCN(C(=O)CCNS(=O)(=O)c3ccc4c(c3)oc(=O)n4C)CC2)c1	-29.5%	-0.3	1.65µM*	-2.9%	-2.1
COc1ccc(/C=C/C(=O)NC(=S)NNC(=O)c2ccco2)cc1	33.7%	3.9	10.4µM*	-1.1%	8.8
Cc1sc(N/N=C/c2ccco2)nc1-c1ccccc1	?	26.8*	?	3.4%	90.9*
